For 18 compounds, Potency results are on record in PubChem BioAssay (NCATS).

Results filed as inconclusive are left out. Entries that show only a call come without a potency. Active and inactive are the calls of the source. Calls come from the whole dose curve; as a rule, active = well fitted inhibition curve with a large enough effect; inconclusive = small, poorly fitted or top-dose-only effect; inactive = no such curve, though single readings can be large or run the other way.
Potency is the fitted concentration of half-maximal effect.

Sequence of Cytochrome P450 3A7 (Homo sapiens) (P24462 whole entry, looked up): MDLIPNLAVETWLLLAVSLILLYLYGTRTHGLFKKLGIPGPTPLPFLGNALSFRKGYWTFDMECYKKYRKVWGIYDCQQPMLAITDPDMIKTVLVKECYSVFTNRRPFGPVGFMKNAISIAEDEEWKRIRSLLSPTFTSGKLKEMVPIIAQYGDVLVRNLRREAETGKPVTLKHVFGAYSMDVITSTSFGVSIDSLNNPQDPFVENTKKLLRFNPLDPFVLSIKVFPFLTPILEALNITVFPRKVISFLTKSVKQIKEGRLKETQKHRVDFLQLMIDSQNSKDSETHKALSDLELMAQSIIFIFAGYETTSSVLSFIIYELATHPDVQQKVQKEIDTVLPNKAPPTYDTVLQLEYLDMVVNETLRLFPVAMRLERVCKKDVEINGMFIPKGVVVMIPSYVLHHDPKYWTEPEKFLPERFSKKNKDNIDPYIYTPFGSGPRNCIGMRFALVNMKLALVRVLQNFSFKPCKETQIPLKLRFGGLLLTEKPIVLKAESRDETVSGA

The assay deals with Cytochrome P450 3A7 (Homo sapiens) (UniProt P24462). Kind of assay: Cytochrome P450 family 3 subfamily A member 7 (CYP3A7) small molecule antagonists: luciferase biochemical qHTS assay (AID 1963596). Note: nearly all actives have a fitted effect of over 40% in size. As to conditions: P450-Glo CYP3A7 enzyme luminescence, 1 h; series mostly up to 57.4 µM. In a few lines:
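Compounds were screened in qHTS format for interference with CYP3A7 turnover of a proluciferin substrate. Reactions ran 1 h at room temperature after NADPH regeneration solution was added, then luciferin product was detected by luminescence.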
A general note: In qHTS, concentration-response curves come from the screen itself.
With `Fc1cc(Br)ccc1CBr`, the Potency result is “inactive”. The value for `CC(Cc1ccccc1)NCCCCl` (stereo not drawn) was “inactive”; that for `CN(C)C(=O)Oc1cc(OC(=O)N(C)C)cc(C(O)CNC(C)(C)C)c1` (stereo not drawn) was “inactive”. As for `NC(=O)c1cc([N+](=O)[O-])cc([N+](=O)[O-])c1`, the Potency was 11 µM (active). As to `CNC(C)Cc1ccccc1OC` (stereo not drawn), the Potency result was “inactive”. For the compound `COc1ccc2c3c1O[C@H]1[C@H](O)CC[C@H]4[C@@H](C2)N(C)CC[C@@]341`, the Potency entry is “inactive”. For `COP(=O)(OC)OC=C(Cl)Cl` the value was “inactive”. The value for `N#CC(O[C@@H]1O[C@H](CO[C@@H]2O[C@H](CO)[C@@H](O)[C@H](O)[C@H]2O)[C@@H](O)[C@H](O)[C@H]1O)c1ccccc1` (stereo partly drawn) was “inactive”; that for `O=c1n(Cl)c(=O)n(Cl)c(=O)n1Cl` was “inactive”. On to `O=[N+]([O-])c1cc([N+](=O)[O-])c2ccccc2c1`, for which the Potency result was “inactive”. The value for `Oc1ccccc1-c1ccccc1` was “inactive”. For the compound `O=[N+]([O-])c1c(Cl)c(Cl)cc(Cl)c1Cl`, the Potency entry is “inactive”. For `CN1CC[C@]23c4c5ccc(O)c4O[C@H]2[C@@H](O)CC[C@H]3[C@H]1C5` the value was “inactive”; for `CC1Sc2c(C(=O)O)c(=O)c3cc(F)c(N4CCNCC4)cc3n21` (stereo not drawn), “inactive”. For `CCCCC(CC)COC(=O)c1ccccc1C(=O)OCC(CC)CCCC` (stereo not drawn) the value was “inactive”; for `O=C1CN=C(c2ccccc2)c2cc([N+](=O)[O-])ccc2N1`, “inactive”. As for `NC(=O)[C@@H](CC1CC1)[C@@H](CCC(F)(F)F)C(=O)N[C@H]1N=C(c2ccccc2)c2cccc(F)c2NC1=O`, the Potency entry is “inactive”. With `NC1=NC(=O)C(c2ccccc2)O1` (stereo not drawn), the Potency result was “inactive”.
